In ChEMBL document CHEMBL3988442, “University of Dundee, Small-Polar-MMV Screening Library” (2021):

Molecular target: AMP-activated protein kinase, AMPK (Homo sapiens) (UniProt P54646+O43741+P54619+Q9UGJ0+Q9Y478+Q13131+Q9UGI9)
Assay: AMP-dependent Kinase enzyme assay. An in vitro enzyme assay that detects ADP turnover that is directly proportional to AMPK activity. This uses naive AMPK that is activated during the assay with MK-8722
Format: functional
Design: scale not given: direction of the effect not stated beside the values
Conditions: 30 µM

Compound	Percent Effect [%]
Cc1cc2ccccc2n1CCC(=O)N1CCCC(O)(CN(C)C)CC1 (stereo not given)	0.58
O=C(O)c1ccn(-c2cccc(NC(=O)c3ccccc3Cl)c2)n1	0.768
Cc1cncc(C2CCN(Cc3ccc(S(C)(=O)=O)cc3)CC2)n1	5.76
CC(=O)Nn1ccc2c(nnc3c(-c4ccc(F)cc4)cnn32)c1=O	10.3
COc1cccc(-c2nc(CNCc3cccnc3)cs2)c1	-1.6
COc1ccc(N2CCC(NC(=O)c3ccc(C#N)cc3)CC2)cc1	5.1
c1c[nH]c(-c2cn(CCSc3cnn[nH]3)nn2)n1	-8.05
CCCNC(=O)c1cnc2n1CCCC2	0.00547
O=C(O)c1ccc(C2CCCN(C(=O)c3ccc[nH]3)C2)cc1 (stereo not given)	3.76
Cn1c(N)nnc1SCc1c(F)cccc1Br	4.93
CN(CCOc1ccccc1F)C1CCOC1=O (stereo not given)	-5.42
O=C(NCc1cc(-c2ccccc2)no1)NC1CCCCNC1=O (stereo not given)	-4.86
COCCc1noc(CN2CCN(c3ccc(OC)cc3)C(=O)C2C)n1 (stereo not given)	4.12
CC(C)N(CC(=O)Nc1cccc(C#N)c1)C1CC1	0.161
Cn1nc(C(=O)NCCc2ccc(OC3CCCC3)cc2)ccc1=O	-4.35
OCCCNc1cccc(COC2CCCCC2)c1	-15.3
O=c1ccc(S(=O)(=O)N2CCCC2)cn1CC1CCCCO1 (stereo not given)	6.91
Cc1cc(CNC(=O)N2CCOC(c3ccccc3Cl)C2)no1 (stereo not given)	-7.62
Cc1nnc(C(C)N2CCCN(Cc3noc(C4CC4)n3)CC2)o1 (stereo not given)	-4.62
CCc1nc(N)nc(NCCC(=O)NC2CCCCC2)c1C	0.541
Cc1ccc(-c2noc(C3CCN3C(=O)c3ccc(=O)[nH]n3)n2)s1 (stereo not given)	19.2
CC(C)CCN(C(=O)Nc1cccc(C(=O)N(C)C)c1)C1CC1	-4.54
CC(C)CN(CC(F)(F)F)S(=O)(=O)c1cc(C(N)=O)n(C)c1	-3.17
COc1cc(CN2CCC(COCc3ccccc3)CC2)cc(OC)c1	0.75
Cc1noc(C)c1-c1n[nH]c2c1CN(S(=O)(=O)c1cccnc1)CC2	1.02
CN(CC(=O)Nc1ccccc1)C(=O)CN(C)c1ccc(Cl)cn1	2.82
Cc1cc(C(=O)N2C[C@@H](CN(C)CCN(C)C)[C@@H](CO)C2)nc(C)n1	-14.8
Cc1nc(NC(=O)C(C)N(C)Cc2ccc3c(c2)OCO3)sc1C (stereo not given)	6

Compound	Percent Effect [%]
CCc1nnc(NC(=O)c2c3c(nn2C2CCS(=O)(=O)C2)CCC3)s1 (stereo not given)	-8.02
CC(Oc1ccc2c(c1)OCO2)C(=O)N1CCC(N2CCCC2)CC1 (stereo not given)	6.31
CS(=O)(=O)N1CCCCC1c1ccc(Nc2cnccn2)nc1 (stereo not given)	4.25
CCOC(=O)c1n[nH]cc1CN1CCOC(Cc2ccc(OC)cc2)C1 (stereo not given)	2.27
CC(=O)N1CCN(CCNC(=O)NC(C)Cn2ccnc2)CC1 (stereo not given)	-2.62
CN(Cc1ccc(F)c(F)c1)Cc1cc2c(cc1Br)OCCO2	-7
c1cnc(N2CCCC(Cc3nccs3)C2)nc1 (stereo not given)	0.818
O=C(NCc1cc(Br)cs1)Nc1cn[nH]c1	-0.469
CC(NCc1nnc2n1CCCC2)c1nc(-c2cccs2)no1 (stereo not given)	-0.613
Cc1cc(C)c(CNc2cnn(CC(O)CN(C)C)c2)c(C)c1 (stereo not given)	-45.6
NC(=O)CN1C[C@@H](c2ccccc2F)[C@@]2(CCCCC(=O)N2)C1	15.1
CN1CCN(CCOc2ccc(NC(=O)c3cnc[nH]3)cc2)CC1	0.519
Oc1cc(C2CCCN(Cc3cccs3)C2)nc(-c2ccccn2)n1 (stereo not given)	16.9
COc1ccc(CN(C)C(=O)CN2CC(n3cc(C)cn3)C2)cc1F	-3.71
CSCC[C@H](NC(C)=O)C(=O)N(C)Cc1ccc(-n2cccn2)cc1	-8.05
COc1ccc(CCCN(C)C(=O)c2cc(C(C)=O)c[nH]2)cc1OC	-2.16
CC(C)(C)c1nc(CN2CCCC2c2nnc3ccccn23)no1 (stereo not given)	6.67
CN(C)Cc1cccc(-c2cccnc2C(=O)NCC2CC2)c1	20.3
CCOc1cc(Cl)ccc1CNC(=O)c1ccc(=O)n(C)c1	10.5
Cc1cc(C(F)F)nn1CC(=O)NCc1nccn1C	5.16
CC(C)N1CC(c2ccnc(Nc3nccs3)n2)C1	13.4
Cc1nc(C)c(C(=O)N2CCc3c(Cl)cccc32)o1	1.75
N#Cc1c(N)nc2c(c1-c1c[nH]nc1C1CCCCC1)COCC2	42.5
CC(CO)NC(=O)Nc1ccc(CC#N)cc1 (stereo not given)	-1.29
Cc1nc2sccn2c1CN(CCCN(C)C)Cc1ccccn1	3.1
Cn1cc(CN2CCCC(O)C2)c(-c2ccccc2F)n1 (stereo not given)	5.23
NC1CCc2nc(-c3cccnc3)nc(Nc3ccc(F)cc3)c2C1 (stereo not given)	27.2
